Only a selection was taken, and hits are over-represented in it overall.
HDAC3 inhib – human HDAC3 inhibition | hit rate 0.15% among 320,000 | recombinant HDAC3, fluorogenic peptide/trypsin coupled, fluorescence | inhibition, % at 8.3 µM | AID 2718; in the data active means inhibition above about 26%, passing the limit was not always enough; inconclusive means no clear call, values can overlap the other calls
ERp5 block – ERp5 (human) disulfide isomerase inhibition; Q15084; ERp5 insulin aggregation, absorbance 650 nm, 90 min; inhibition, % at 9.99 µM; hit rate 0.05% among 350,000;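 active means mean replicate inhibition above about 25%, with every replicate also reaching it, limit read from the data, passing the limit was not always enough; inconclusive means only one of those two criteria met; inactive means neither criterion met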
Target sequence (Q15084 whole entry, looked up): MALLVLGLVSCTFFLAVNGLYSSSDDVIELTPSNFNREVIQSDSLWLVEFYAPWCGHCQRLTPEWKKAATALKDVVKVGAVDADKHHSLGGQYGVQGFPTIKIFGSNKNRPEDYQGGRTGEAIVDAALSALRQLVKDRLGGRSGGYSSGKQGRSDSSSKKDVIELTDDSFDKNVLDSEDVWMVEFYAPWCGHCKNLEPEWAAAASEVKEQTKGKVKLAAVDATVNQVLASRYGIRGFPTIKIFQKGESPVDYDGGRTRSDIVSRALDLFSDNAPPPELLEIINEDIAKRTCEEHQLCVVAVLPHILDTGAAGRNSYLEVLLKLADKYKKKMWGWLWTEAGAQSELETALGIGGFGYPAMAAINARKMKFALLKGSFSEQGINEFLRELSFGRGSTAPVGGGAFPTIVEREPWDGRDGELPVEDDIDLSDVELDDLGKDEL
SIRT5 inh – sirtuin-5 (human) deacylase inhibition. Purified SirT5, succinyl-peptide AMC, trypsin-coupled fluorescence. hit rate 1.1% among 330,000. inhibition, % at 15 µM; in the data active means inhibition above about 15%; inconclusive means no clear call, values can overlap the other calls
PDI turbidity – blocks human protein disulfide isomerase activity; PDI insulin aggregation turbidity, A650, 90 min; hit rate 0.052% among 350,000; P07237; inhibition, % at 10 µM;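 active means mean inhibition across replicates of 30% or more, whatever share of single replicates reach that level; inconclusive means mean inhibition below 30% while every single replicate reaches 30%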
ERAP1 HTS inh – inhibitors of human ERAP1 aminopeptidase; Q9NZ08; recombinant ERAP1, Leu-AMC fluorescence, 60 min; inhibition, % at 10.7 µM; hit rate 0.15% among 340,000;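 active means mean replicate inhibition of at least 30%, or all replicates individually reaching that 30% level; inactive means mean below 30% and not every replicate reaching it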
Hits are given with their value; i = inactive; ? = inconclusive; nt = not tested or not shown.

SMILES	HDAC3 inhib	ERp5 block	SIRT5 inh	PDI turbidity	ERAP1 HTS inh
CO[C@H]1CN(C)C(=O)c2ccc(NC(=O)Nc3cccc(Cl)c3)cc2OC[C@@H](C)NC[C@H]1C	nt	i	i	nt	i
CCNC(=O)[C@H]1[C@H](CO)[C@H]2Cn3c(ccc(-c4ccccc4)c3=O)[C@@H]1N2C(=O)C1CC1	nt	i	i	nt	i
Cc1nn(-c2ccccc2)c2sc(C(=O)OCn3nnc4ccccc4c3=O)cc12	nt	i	17.2	i	i
C[C@@H]1CN([C@H](C)CO)S(=O)(=O)c2ccc(/C=C/c3ccccc3)cc2O[C@@H]1CN(C)C(=O)NC1CCCCC1	nt	i	i	nt	i
C/C=C/c1ccc2c(c1)O[C@@H](CN(C)Cc1ccccc1F)[C@H](C)CN([C@H](C)CO)S2(=O)=O	nt	i	?	nt	i
COc1cc(Nc2ncc3c(n2)CCN(C(=O)Nc2ccc(C(C)C)cc2)C3)cc(OC)c1OC	nt	i	18	i	i
Cc1noc(C)c1S(=O)(=O)Nc1ccc2c(c1)CC(=O)N([C@H](C)CO)C[C@H](C)[C@@H](CN(C)Cc1ccc(C(=O)O)cc1)O2	nt	i	25	nt	i
COc1ccc(C(=O)Nc2ccc3c(c2)C(=O)N(C)C[C@@H](OC)[C@H](C)CN[C@@H](C)CO3)cc1	nt	i	i	nt	i
CO[C@H]1CN(C)C(=O)c2ccc(NC(=O)CC(F)(F)F)cc2OC[C@H](C)N(C(=O)c2ccccc2F)C[C@H]1C	nt	i	i	nt	i
CCNC(=O)Nc1ccc2c(c1)C(=O)N(C)[C@H]1CC[C@H](CC(=O)NCc3ccccc3F)O[C@@H]1CO2	nt	i	i	nt	i
CC(C)(C)OC(=O)NCCCCCNC(=O)c1[nH]cnc1C(=O)N[C@@H](Cc1ccccc1)C(=O)OC(C)(C)C	28	nt	nt	i	nt
O=S(=O)(Nc1cccc(-c2cn3c(n2)SCC3)c1)c1ccc(F)cc1F	i	i	i	i	i
C[C@@H]1CN([C@H](C)CO)C(=O)c2ccccc2-c2ccccc2CO[C@@H]1CN(C)S(=O)(=O)c1ccc(F)cc1	nt	i	i	nt	i
CO[C@@H]1CN(C)C(=O)c2cc(NC(=O)CC(F)(F)F)ccc2OC[C@@H](C)N(C(=O)C2CCOCC2)C[C@@H]1C	nt	i	nt	nt	i
COC(=O)c1ccc(CNC(=O)COC(=O)CNS(=O)(=O)c2ccc(C)cc2)cc1	nt	i	nt	i	i
C[C@H]1CN([C@@H](C)CO)S(=O)(=O)c2ccc(/C=C/c3ccccc3)cc2O[C@@H]1CN(C)C(=O)C1CC1	nt	i	i	nt	i
CC(C)COC(=O)N(C)C[C@@H]1OCc2ccccc2-c2c(n(C)c3ccccc23)C(=O)N([C@H](C)CO)C[C@@H]1C	nt	i	i	nt	i
CC(C)c1ccc(NC(=O)CN2CCN(c3ccccn3)CC2)cc1	i	i	i	i	i
Cc1noc(C)c1NC(=O)Nc1ccc2c(c1)CC(=O)N([C@H](C)CO)C[C@@H](C)[C@@H](CN(C)Cc1ccc(-c3ccccc3)cc1)O2	nt	i	16	nt	i
Cc1ccc(NC(=S)NNc2ccc([N+](=O)[O-])cc2S(=O)(=O)Nc2ccccc2C(=O)O)cc1C	i	nt	nt	i	nt
CCc1nn2c(N)c(/C=C3\C=Nc4ccccc43)c(=O)nc2s1	i	i	i	i	nt
Cc1ccc(C(C[N+](=O)[O-])c2c(C)[nH]n(-c3ccccc3)c2=O)cc1 (stereo not drawn)	i	i	26	i	i
CCOc1ccc(NC(=S)N(CCc2ccncc2)C(C)C)cc1	i	i	i	i	i
CCOC(=O)c1c(CN(C)C)n(-c2ccc(C)cc2)c2cc(Br)c(O)cc12	i	nt	nt	49	nt
COc1ccc(CNC(=O)c2cc(=O)c3ccc(C)c(C)c3o2)cc1	i	i	i	i	i
SMILES	HDAC3 inhib	ERp5 block	SIRT5 inh	PDI turbidity	ERAP1 HTS inh
CCCC(=O)N1CC2(C1)CN(S(=O)(=O)c1ccc(C)cc1)[C@H](CO)c1[nH]c3cc(OC)ccc3c12	nt	i	15	nt	i
O=C(NNC(=S)NC(=O)c1cccs1)c1cccnc1	i	i	17	i	i
CCSc1nnc(NC(=O)CSc2sc3c(O)cc(=O)[nH]c3c2C#N)s1	i	i	31.6	i	i
Cc1ccc(S(=O)(=O)Nc2cccnc2)c(C)c1C	i	i	15	i	i
COc1ccc2c3c([nH]c2c1)[C@H](CO)N(C(=O)NC(C)C)CC31CN(C(=O)C2CCCC2)C1	nt	67	i	nt	i
O=C(COC(=O)c1cccc(S(=O)(=O)Nc2ccc(F)cc2)c1)NCCN1C(=O)CSC1=O	i	i	17	i	i
O=C1NC(=S)S/C1=C\C=C\c1ccc([N+](=O)[O-])o1	nt	i	25.3	i	i
CCc1c(C)c2cc(Cl)c(O)c(CN3CCCC3)c2oc1=O	i	i	i	i	36.5
CO[C@@H]1CN(C)C(=O)c2ccc(NC(=O)Nc3ccccc3)cc2OC[C@@H](C)N(C(C)=O)C[C@H]1C	nt	i	21.8	nt	i
O=C(N/N=C/c1ccc(OC(F)F)cc1OC(F)F)NC1CCCCC1	29.2	i	i	i	i
Cc1cc(S(=O)(=O)Nc2ccc(C(=O)NCC3(N(C)C)CCCCC3)cc2)ccc1F	i	i	i	i	i
C[C@H]1CN([C@@H](C)CO)S(=O)(=O)c2ccc(Br)cc2O[C@H]1CN(C)C(=O)Nc1ccccc1F	nt	i	i	i	i
COc1ccc(Nc2oc(COc3ccccc3OC)nc2C#N)cc1	i	i	28.4	i	i
C[C@@H]1CN([C@H](C)CO)C(=O)c2cc(-c3cccc(F)c3)cnc2O[C@H]1CN(C)CC1CCOCC1	nt	i	i	nt	i
C[C@@H]1CN([C@H](C)CO)S(=O)(=O)c2ccc(Br)cc2O[C@@H]1CN(C)C(=O)c1cnccn1	nt	i	i	nt	i
Cc1ccc(S(=O)(=O)N(C)C[C@H]2Oc3cc(C#Cc4ccncc4)ccc3S(=O)(=O)N([C@H](C)CO)C[C@@H]2C)cc1	nt	i	17.5	nt	i
O=C(Nc1ccccc1F)N1C[C@@H]2[C@H](c3ccccc31)[C@@H](CO)N2C(=O)C1CC1	nt	i	i	nt	i
CC(C)N1CCc2c(sc(NC(=O)c3ccc(S(=O)(=O)N(C)CC4CCCO4)cc3)c2C(N)=O)C1 (stereo not drawn)	i	i	i	i	i
COC(=O)c1cccc(Cn2nc(C)c([N+](=O)[O-])c2C)c1	i	i	15	i	i
CCCCCCn1c(=O)n2n(c1=O)[C@@H]1CN(S(=O)(=O)c3ccc(C)cc3)C[C@]1(O)[C@@H](OC(=O)NCc1ccccc1)C2	nt	i	20	i	i
CC(=O)N1[C@@H]2c3ccc(C4=CCCC4)c(=O)n3C[C@H]1[C@H](CO)[C@H]2C(=O)NCC1CC1	nt	i	i	nt	i
O=C(Nc1ccc(F)cc1)N[C@@H]1C[C@@H]2O[C@@H](CO)CC[C@@H]2O[C@@H]1CCc1ccc(-c2ccccc2)cc1	nt	i	i	nt	i
CCn1cc(C(=O)O)c(=O)c2cnc(N3CCN(C(=S)NC(=O)c4ccc(F)c(F)c4)CC3)nc21	i	?	i	i	i
COc1ccc(-c2cn(CC[C@H]3CC[C@@H](NC(=O)CCN4CCCCC4)[C@@H](CO)O3)nn2)cc1	nt	i	i	nt	i
O=C(Nc1cc(F)ccc1F)N1CC(=O)N2[C@H](C1)[C@@H](c1ccc(C#CC3CCCCC3)cc1)[C@@H]2CO	nt	i	20	nt	i
COc1cc(CN(C)C)cc(C=O)c1O	i	nt	nt	i	nt
Cc1cc(/C=C2\SC(=S)N(C)C2=O)c(C)n1-c1ccc(O)cc1	i	i	i	75	i
CO[C@H]1CN(C)C(=O)c2ccc(NC(=O)Nc3ccccc3)cc2OC[C@H](C)N(C(C)=O)C[C@H]1C	nt	i	i	nt	i
CC(C)CC#Cc1cnc2c(c1)C(=O)N([C@@H](C)CO)C[C@H](C)[C@@H](CN(C)C(=O)c1cccnc1)O2	nt	i	i	nt	i

Bioassay records from PubChem.
